Changes are numbered by the printed parent chain; changes in the protein carry UniProt numbers. Over roughly 16,000 sequences, “ka relative to ugcaugu” has its median near 0.096; the highest 2% begin near 0.35. The entries come from a sample that favours the highest values as a whole.

Experimental findings from publication PMC9911399, “Two distinct binding modes provide the RNA-binding protein RbFox with extraordinary sequence specificity” are described below.

The labels stand for the following.
T1: RBFOX1 RRM RbFoxmut (Fox-RRM*) (Homo sapiens, UniProt Q9NWB1 109-208, R118D;E147R;N151S;E152T)
T1 sequence: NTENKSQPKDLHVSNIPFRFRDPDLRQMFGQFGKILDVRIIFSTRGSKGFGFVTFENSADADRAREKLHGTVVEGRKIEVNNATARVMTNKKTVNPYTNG

B1: UGACGAC (DNA:RNA)
RNA: GGGAGACCGGAAUUCAGAUUGUCCUGACGACUUAAAUCCCGUCGUAGCCACCA
DNA 1: CAATCTGAATTCCGGTCTCCC
DNA 2: TGGTGGCTACGACGGGATT
B2: GCCAGGU (DNA:RNA)
RNA: B1 RNA with U25G, G26C, A27C, C28A, A30G, C31U
DNA 1: CAATCTGAATTCCGGTCTCCC
DNA 2: TGGTGGCTACGACGGGATT
B3: UAUGCGU (DNA:RNA)
RNA: B1 RNA with G26A, A27U, C28G, G29C, A30G, C31U
DNA 1: CAATCTGAATTCCGGTCTCCC
DNA 2: TGGTGGCTACGACGGGATT
B4: GAAAGGG (DNA:RNA)
RNA: B1 RNA with U25G, G26A, C28A, A30G, C31G
DNA 1: CAATCTGAATTCCGGTCTCCC
DNA 2: TGGTGGCTACGACGGGATT
B5: GGCACGG (DNA:RNA)
RNA: B1 RNA with U25G, A27C, C28A, G29C, A30G, C31G
DNA 1: CAATCTGAATTCCGGTCTCCC
DNA 2: TGGTGGCTACGACGGGATT
B6: AUAACAC (DNA:RNA)
RNA: B1 RNA with U25A, G26U, C28A, G29C
DNA 1: CAATCTGAATTCCGGTCTCCC
DNA 2: TGGTGGCTACGACGGGATT
B7: UUAGACU (DNA:RNA)
RNA: B1 RNA with G26U, C28G, G29A, A30C, C31U
DNA 1: CAATCTGAATTCCGGTCTCCC
DNA 2: TGGTGGCTACGACGGGATT
B8: UCGAAAU (DNA:RNA)
RNA: B1 RNA with G26C, A27G, C28A, G29A, C31U
DNA 1: CAATCTGAATTCCGGTCTCCC
DNA 2: TGGTGGCTACGACGGGATT
B9: UCGAUUC (DNA:RNA)
RNA: B1 RNA with G26C, A27G, C28A, G29U, A30U
DNA 1: CAATCTGAATTCCGGTCTCCC
DNA 2: TGGTGGCTACGACGGGATT
B10: UCGAUUG (DNA:RNA)
RNA: B1 RNA with G26C, A27G, C28A, G29U, A30U, C31G
DNA 1: CAATCTGAATTCCGGTCTCCC
DNA 2: TGGTGGCTACGACGGGATT
B11: UCGUAUC (DNA:RNA)
RNA: B1 RNA with G26C, A27G, C28U, G29A, A30U
DNA 1: CAATCTGAATTCCGGTCTCCC
DNA 2: TGGTGGCTACGACGGGATT
B12: UCGAAUC (DNA:RNA)
RNA: B1 RNA with G26C, A27G, C28A, G29A, A30U
DNA 1: CAATCTGAATTCCGGTCTCCC
DNA 2: TGGTGGCTACGACGGGATT
B13: UCGAAUG (DNA:RNA)
RNA: B1 RNA with G26C, A27G, C28A, G29A, A30U, C31G
DNA 1: CAATCTGAATTCCGGTCTCCC
DNA 2: TGGTGGCTACGACGGGATT
B14: CCAUUAU (DNA:RNA)
RNA: B1 RNA with U25C, G26C, C28U, G29U, C31U
DNA 1: CAATCTGAATTCCGGTCTCCC
DNA 2: TGGTGGCTACGACGGGATT
B15: GUGGCUG (DNA:RNA)
RNA: GGGAGACCGGAAUUCAGAUUGUCCGUGGCUGUUAAAUCCCGUCGUAGCCACCA
DNA 1: CAATCTGAATTCCGGTCTCCC
DNA 2: TGGTGGCTACGACGGGATT
B16: UUGGCUC (DNA:RNA)
RNA: B15 RNA with G25U, G31C
DNA 1: CAATCTGAATTCCGGTCTCCC
DNA 2: TGGTGGCTACGACGGGATT
B17: GUGUGGC (DNA:RNA)
RNA: B15 RNA with G28U, C29G, U30G, G31C
DNA 1: CAATCTGAATTCCGGTCTCCC
DNA 2: TGGTGGCTACGACGGGATT
B18: UUGGCUA (DNA:RNA)
RNA: B15 RNA with G25U, G31A
DNA 1: CAATCTGAATTCCGGTCTCCC
DNA 2: TGGTGGCTACGACGGGATT
B19: GUGGCUC (DNA:RNA)
RNA: B15 RNA with G31C
DNA 1: CAATCTGAATTCCGGTCTCCC
DNA 2: TGGTGGCTACGACGGGATT
B20: UUGGCUG (DNA:RNA)
RNA: B15 RNA with G25U
DNA 1: CAATCTGAATTCCGGTCTCCC
DNA 2: TGGTGGCTACGACGGGATT

This assay has as its target T1, RBFOX1 RRM RbFoxmut (Fox-RRM*). Put plainly: EMSA; HiTS-Eq, 1 nM pool, 10 min; buffer printed only for the single-RNA assays: 10 mM Tris pH 7.5, 150 mM NaCl, 3.4 mM EDTA, 0.001% NP-40, 30 C. The following applies: tags: His6 N-terminal (pET28a); label: 5' 32P. The gist of the method: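 Purified RbFox RRM, wild type or mutant, was incubated for 10 min in 50 µL with 1 nM of a 5′-radiolabelled RNA pool carrying 7 randomized nucleotides, whose flanks were annealed to DNA oligonucleotides, over a series of increasing protein concentrations. Unbound RNA was resolved on 8% native PAGE, cut out, reverse-transcribed, barcoded by PCR and sequenced on an Illumina HiSeq 2500. Relative association constants were derived from changes in read counts for each RNA species versus the control reaction and normalised to the cognate motif.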
For the molecule B1, the binding signal is 0.069 KA relative to UGCAUGU.
For B2, the binding signal was 0.0955 KA relative to UGCAUGU.
As to B3, the binding signal is 0.108 KA relative to UGCAUGU.
For B4 the value was 0.0436 KA relative to UGCAUGU; for B5, 0.149 KA relative to UGCAUGU; for B6, 0.0733 KA relative to UGCAUGU.
In the case of B7, the binding signal is 0.0743 KA relative to UGCAUGU.
On to B8, for which the binding signal is 0.0789 KA relative to UGCAUGU.
Turning to B9, the binding signal was 0.115 KA relative to UGCAUGU.
As for B10, the binding signal is 0.239 KA relative to UGCAUGU.
Regarding B11, the binding signal is 0.192 KA relative to UGCAUGU.
Consider B12, for which the binding signal was 0.36 KA relative to UGCAUGU.
On to B13, for which the binding signal is 1.31 KA relative to UGCAUGU.
Take B14: the binding signal was 0.131 KA relative to UGCAUGU.
B15: the binding signal is 0.549 KA relative to UGCAUGU.
For B16, the binding signal was 0.134 KA relative to UGCAUGU.
Consider B17, for which the binding signal was 0.132 KA relative to UGCAUGU.
With B18, the binding signal is 0.168 KA relative to UGCAUGU.
In the case of B19, the binding signal was 0.125 KA relative to UGCAUGU.
On to B20, for which the binding signal was 0.435 KA relative to UGCAUGU.
